From PubChem BioAssay (NCATS)
Records with an inconclusive call do not appear. Entries that show only a call come without a potency. Activity calls are given as the source filed them. Unless noted, calls come from the whole dose curve; as a rule, active = well fitted curve in the direction sought with a large enough effect; inconclusive = small, poorly fitted or top-dose-only effect, or another doubt; inactive = no such curve, though single readings can be large; an effect the other way counts as inactive or inconclusive.

Key:
[1] = target: Aldehyde dehydrogenase, mitochondrial (Homo sapiens) (UniProt P05091); assay: qHTS for Inhibitors of the Aldehyde Dehydrogenase Family (ALDH2) Confirmatory screens (AID 2061303; active = well fitted inhibition curve with a large enough effect; title and protocol of this record describe different tests; note: nearly all actives have a fitted effect of over 45% in size; note: potency is the fitted concentration of half-maximal effect); conditions: ALDH inhibition qHTS; series mostly up to 45.4 µM
[2] = target: Aldehyde dehydrogenase, mitochondrial (Homo sapiens) (UniProt P05091); assay: qHTS for Inhibitors of the Aldehyde Dehydrogenase Family (ALDH2) Primary screen (AID 2061308); conditions: ALDH2 enzyme inhibition qHTS, 1536-well; series mostly up to 56 µM; note: nearly all actives have a fitted effect of over 55% in size; note: potency is the fitted concentration of half-maximal effect
[3] = target: Retinal dehydrogenase 2 (Homo sapiens) (UniProt O94788); assay: qHTS for Inhibitors of the Aldehyde Dehydrogenase Family (ALDH1A2) Confirmation screens (AID 2061314); conditions: ALDH1A2 enzyme inhibition qHTS confirmation; series mostly up to 45.9 µM; note: nearly all actives have a fitted effect of over 65% in size; note: potency is the fitted concentration of half-maximal effect
[4] = target: Retinaldehyde dehydrogenase 3 (Homo sapiens) (UniProt P47895); assay: qHTS for Inhibitors of the Aldehyde Dehydrogenase Family (ALDH1A3) Primary screen (AID 2061315); conditions: ALDH inhibition qHTS; series mostly up to 56 µM; note: potency is the fitted concentration of half-maximal effect
[5] = target: Aldehyde dehydrogenase 1A1 (Homo sapiens) (UniProt P00352); assay: qHTS for Inhibitors of the Aldehyde Dehydrogenase Family (ALDH1A1) Confirmatory screens (AID 2061316); conditions: ALDH inhibition qHTS; series mostly up to 47.3 µM; note: nearly all actives have a fitted effect of over 65% in size; note: potency is the fitted concentration of half-maximal effect
[6] = target: Retinaldehyde dehydrogenase 3 (Homo sapiens) (UniProt P47895); assay: qHTS for Inhibitors of the Aldehyde Dehydrogenase Family (ALDH1A3) Confirmatory screens (AID 2061311); conditions: ALDH inhibition qHTS; series mostly up to 46 µM; note: nearly all actives have a fitted effect of over 60% in size; note: potency is the fitted concentration of half-maximal effect
[7] = qHTS for Inhibitors of the Aldehyde Dehydrogenase Family (ALDH1A2, ALDH1A3, ALDH2, ALDH3A1) (AID 2061307); conditions: ALDH inhibition qHTS; series mostly up to 50.3 µM; note: test system not described further here; potency is the fitted concentration of half-maximal effect; nearly all actives have a fitted effect of over 50% in size
[8] = target: Retinaldehyde dehydrogenase 3 (Homo sapiens) (UniProt P47895); assay: qHTS for Inhibitors of the Aldehyde Dehydrogenase Family (ALDH1A3) Validation screen (AID 2061312); conditions: ALDH1A3 enzyme inhibition qHTS validation, fluorescence; series mostly up to 84.7 µM; note: nearly all actives have a fitted effect of over 45% in size

Row | SMILES | Potency [1] | Potency [2] | Potency [3] | Potency [4] | Potency [5] | Potency [6] | Potency [7] | Potency [8]
1 | O=C(c1ccc(-c2cnc3c(O)cccc3c2)cc1)N1CCNCC1 | inactive | inactive | inactive | inactive | – | – | – | –
2 | Cc1c(-c2ccccc2)no[n+]1[O-] | inactive | inactive | inactive | inactive | inactive | – | – | –
3 | COc1ccc(C2Nc3ccccc3C(=O)N2Cc2ccccc2)cc1COc1ccccc1OC (stereo not drawn) | inactive | inactive | 8.96 µM (active) | inactive | – | – | – | –
4 | O=C1CCc2cc(S(=O)(=O)Nc3cc(F)cc(Cl)c3)c(F)cc2N1 | inactive | inactive | – | inactive | inactive | inactive | – | –
5 | NC(=O)C1CCN(c2nc(-c3ccc4occc(=O)c4c3)cs2)CC1 | inactive | inactive | inactive | inactive | – | – | – | –
6 | O=C1c2ccccc2NC(c2ccc(-c3ccc(-c4ccccc4)cc3)o2)N1O (stereo not drawn) | 3.57 µM (active) | 1.58 µM (active) | 5.65 µM (active) | inactive | 4 µM (active) | – | – | –
7 | CCOC(=O)c1ccc(O)c2ncc(N3CCC(C(=N)N)CC3)cc12 | inactive | inactive | – | – | inactive | 8.96 µM (active) | – | –
8 | Cc1c(Cl)cccc1NS(=O)(=O)c1cc2c(cc1F)NC(=O)CC2 | inactive | inactive | – | inactive | inactive | inactive | – | –
9 | COc1ccc(-c2csc(NC(=O)c3ccncc3NS(=O)(=O)c3ccc(C)cc3)n2)cc1 | inactive | inactive | – | inactive | 22.5 µM (active) | inactive | – | –
10 | CC(C)(O)C1CC=C(C(=O)OCC2OC(Oc3c(O)cc(C(=O)O)cc3O)C(O)C(O)C2O)CC1 (stereo not drawn) | inactive | inactive | inactive | inactive | – | – | – | –
11 | O=C(Nc1ncc([N+](=O)[O-])s1)c1ccccc1O | 28.2 µM (active) | inactive | – | 2 µM (active) | – | 0.449 µM (active) | – | –
12 | N#Cc1c(-c2ccc(Cl)c([N+](=O)[O-])c2)no[n+]1[O-] | 2.83 µM (active) | 0.398 µM (active) | 2.83 µM (active) | inactive | 7.98 µM (active) | – | – | –
13 | CC(=O)NC(C)c1cc(Cl)c2cccnc2c1O (stereo not drawn) | inactive | inactive | 28.3 µM (active) | inactive | – | – | – | –
14 | CC(=O)c1ccc(N2CCN(S(=O)(=O)c3ccc4c(c3)n(C)c(=O)n4C)CC2)cc1 | 0.316 µM (active) | inactive | – | – | inactive | 2.01 µM (active) | – | –
15 | Nc1ncc(-c2cccc(-c3nn4c(=O)cc(N5CCNCC5)nc4s3)c2)cn1 | 14.2 µM (active) | inactive | 11.3 µM (active) | inactive | – | – | – | –
16 | COc1cc2ncc(-c3ccccc3)nc2cc1OC | inactive | inactive | inactive | – | – | – | – | –
17 | CCOC(=O)c1cnn(-c2ccc(NC(=O)C(Cl)=C(Cl)Cl)cc2)c1C(F)(F)F | – | 4.47 µM (active) | 0.634 µM (active) | inactive | 4 µM (active) | 7.08 µM (active) | 4.47 µM (active) | –
18 | C=C1CC[C@H]2[C@@](C)(CCC(O)[C@@]2(C)CO)[C@@H]1C/C=C(/C(=O)O)C(O)CO (stereo partly drawn) | – | inactive | – | – | – | – | – | –
19 | COc1ccnc(NC(=S)N2CCN(c3ccc(Cl)c(Cl)c3)CC2)c1 | 4.47 µM (active) | 15.8 µM (active) | 3.57 µM (active) | – | 4 µM (active) | – | – | –
20 | Oc1ccc(-c2cnc3ccc(NCc4ccco4)nn23)cc1 | – | inactive | – | inactive | – | – | – | inactive
